# Results from the supplement of paper PMC4466140.
# Experiments:
# Test in all cases: SPOT peptide array binding signal intensity (averaged, normalized) (arbitrary units (background-subtracted, floor 0; scale differs between SH3 domains)); higher = stronger binding of the SH3 domain to the peptide
# SpBzz1-D2 = target: SpBzz1-D2
# In short: (§1)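 Binding signal refers to normalized, background-subtracted spot intensity averaged over replicates, expressed in arbitrary units that differ between domains. GST-fused SH3 domains from four yeast species were incubated at 10 μg/ml overnight at 4°C on cellulose membranes of synthetic 15-mer peptides with cysteines replaced by serines. Bound protein was detected with anti-GST antibody, an HRP anti-mouse secondary and luminol, and quantified with Genespotter.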
# SpCyk3 = target: SpCyk3
# In short: as §1
# SpHof1 = target: SpHof1
# In short: as §1
# SpHof1-2 = target: SpHof1-2
# In short: as §1
# SpHof1-3 = target: SpHof1-3
# In short: as §1
# SpHse1 = target: SpHse1
# In short: as §1
# SpLsb1 = target: SpLsb1
# In short: as §1
# SpLsb4 = target: SpLsb4
# In short: as §1
# SpMyo1 = target: SpMyo1
# In short: as §1
# SpNbp2 = target: SpNbp2
# In short: as §1
# SpPex13 = target: SpPex13
# In short: as §1
# SpRvs167 = target: SpRvs167
# In short: as §1
# SpSla1-D1-D2 = target: SpSla1-D1-D2
# In short: as §1
# SpSla1-D3 = target: SpSla1-D3
# In short: as §1
# AgAbp1 = target: AgAbp1
# In short: as §1
# AgBbc1 = target: AgBbc1
# In short: as §1
# AgBem1-D1 = target: AgBem1-D1
# In short: as §1
# AgBzz1-D1 = target: AgBzz1-D1
# In short: as §1
# AgBzz1-D2 = target: AgBzz1-D2
# In short: as §1
# AgCyk3 = target: AgCyk3
# In short: as §1
# AgFus1 = target: AgFus1
# In short: as §1
# AgHof1 = target: AgHof1
# In short: as §1
# AgHse1 = target: AgHse1
# In short: as §1
# AgLsb1 = target: AgLsb1
# In short: as §1
# AgLsb4 = target: AgLsb4
# In short: as §1
# AgMyo5 = target: AgMyo5
# In short: as §1
# AgNbp2 = target: AgNbp2
# In short: as §1
# AgRvs167 = target: AgRvs167
# In short: as §1
# AgSho1 = target: AgSho1
# In short: as §1
# AgSla1-D1-D2 = target: AgSla1-D1-D2
# In short: as §1
# AgSla1-D3 = target: AgSla1-D3
# In short: as §1
# CaAbp1-D1 = target: CaAbp1-D1
# In short: as §1
# CaAbp1-D2 = target: CaAbp1-D2
# In short: as §1
# CaBbc1 = target: CaBbc1
# In short: as §1
# CaBem1-D1 = target: CaBem1-D1
# In short: as §1
# CaBzz1-D1 = target: CaBzz1-D1
# In short: as §1
# CaBzz1-D2 = target: CaBzz1-D2
# In short: as §1
# CaCyk3 = target: CaCyk3
# In short: as §1
# CaFus1 = target: CaFus1
# In short: as §1
# CaHof1 = target: CaHof1
# In short: as §1
# CaHse1 = target: CaHse1
# In short: as §1
# CaLsb1 = target: CaLsb1
# In short: as §1
# CaLsb4 = target: CaLsb4
# In short: as §1
# CaMyo5 = target: CaMyo5
# In short: as §1
# CaNbp2 = target: CaNbp2
# In short: as §1
# CaRvs167 = target: CaRvs167
# In short: as §1
# CaRvs167-3 = target: CaRvs167-3
# In short: as §1
# CaSho1 = target: CaSho1
# In short: as §1
# CaSla1-D1-D2 = target: CaSla1-D1-D2
# In short: as §1
# CaSla1-D3 = target: CaSla1-D3
# In short: as §1
# ScAbp1 = target: ScAbp1
# In short: as §1
# ScBbc1 = target: ScBbc1
# In short: as §1
# ScBem1-D1 = target: ScBem1-D1
# In short: as §1
# ScBzz1-D1 = target: ScBzz1-D1
# In short: as §1
# ScBzz1-D2 = target: ScBzz1-D2
# In short: as §1
# ScCyk3 = target: ScCyk3
# In short: as §1
# ScFus1 = target: ScFus1
# In short: as §1
# ScHof1 = target: ScHof1
# In short: as §1
# ScHse1 = target: ScHse1
# In short: as §1
# ScLsb1 = target: ScLsb1
# In short: as §1
# ScLsb2 = target: ScLsb2
# In short: as §1
# ScLsb3 = target: ScLsb3
# In short: as §1
# ScLsb4 = target: ScLsb4
# In short: as §1
# ScMyo3 = target: ScMyo3
# In short: as §1
# ScMyo5 = target: ScMyo5
# In short: as §1
# ScNbp2 = target: ScNbp2
# In short: as §1
# ScPex13 = target: ScPex13
# In short: as §1
# ScRvs167 = target: ScRvs167
# In short: as §1
# ScSho1 = target: ScSho1
# In short: as §1
# ScSla1-D1-D2 = target: ScSla1-D1-D2
# In short: as §1
# ScSla1-D3 = target: ScSla1-D3
# In short: as §1
# SpAbp1-D1 = target: SpAbp1-D1
# In short: as §1
# SpBbc1 = target: SpBbc1
# In short: as §1
# SpBzz1-D1 = target: SpBzz1-D1
# In short: as §1
binder,measurement,setting,value
RRGPAPPPPPRASRP,SPOT peptide array binding signal intensity,SpBzz1-D2,340
same,SPOT peptide array binding signal intensity,SpCyk3,13
same,SPOT peptide array binding signal intensity,SpHof1,52
same,SPOT peptide array binding signal intensity,SpHof1-2,27.8
same,SPOT peptide array binding signal intensity,SpHof1-3,420
same,SPOT peptide array binding signal intensity,SpHse1,37.8
same,SPOT peptide array binding signal intensity,SpLsb1,107
same,SPOT peptide array binding signal intensity,SpLsb4,1730
same,SPOT peptide array binding signal intensity,SpMyo1,391
same,SPOT peptide array binding signal intensity,SpNbp2,15.5
same,SPOT peptide array binding signal intensity,SpPex13,2
same,SPOT peptide array binding signal intensity,SpRvs167,2270
same,SPOT peptide array binding signal intensity,SpSla1-D1-D2,571
same,SPOT peptide array binding signal intensity,SpSla1-D3,≤ 0
IVNKPLPPLPVAGSS,SPOT peptide array binding signal intensity,AgAbp1,177
same,SPOT peptide array binding signal intensity,AgBbc1,≤ 0
same,SPOT peptide array binding signal intensity,AgBem1-D1,5.5
same,SPOT peptide array binding signal intensity,AgBzz1-D1,30
same,SPOT peptide array binding signal intensity,AgBzz1-D2,17.5
same,SPOT peptide array binding signal intensity,AgCyk3,≤ 0
same,SPOT peptide array binding signal intensity,AgFus1,1.5
same,SPOT peptide array binding signal intensity,AgHof1,748
same,SPOT peptide array binding signal intensity,AgHse1,17.5
same,SPOT peptide array binding signal intensity,AgLsb1,≤ 0
same,SPOT peptide array binding signal intensity,AgLsb4,7.5
same,SPOT peptide array binding signal intensity,AgMyo5,≤ 0
same,SPOT peptide array binding signal intensity,AgNbp2,≤ 0
same,SPOT peptide array binding signal intensity,AgRvs167,2.33
same,SPOT peptide array binding signal intensity,AgSho1,6850
same,SPOT peptide array binding signal intensity,AgSla1-D1-D2,1
same,SPOT peptide array binding signal intensity,AgSla1-D3,≤ 0
same,SPOT peptide array binding signal intensity,CaAbp1-D1,21.5
same,SPOT peptide array binding signal intensity,CaAbp1-D2,48
same,SPOT peptide array binding signal intensity,CaBbc1,≤ 0
same,SPOT peptide array binding signal intensity,CaBem1-D1,≤ 0
same,SPOT peptide array binding signal intensity,CaBzz1-D1,459
same,SPOT peptide array binding signal intensity,CaBzz1-D2,≤ 0
same,SPOT peptide array binding signal intensity,CaCyk3,0.5
same,SPOT peptide array binding signal intensity,CaFus1,232
same,SPOT peptide array binding signal intensity,CaHof1,55.2
same,SPOT peptide array binding signal intensity,CaHse1,1300
same,SPOT peptide array binding signal intensity,CaLsb1,≤ 0
same,SPOT peptide array binding signal intensity,CaLsb4,≤ 0
same,SPOT peptide array binding signal intensity,CaMyo5,≤ 0
same,SPOT peptide array binding signal intensity,CaNbp2,≤ 0
same,SPOT peptide array binding signal intensity,CaRvs167,1.17
same,SPOT peptide array binding signal intensity,CaRvs167-3,≤ 0
same,SPOT peptide array binding signal intensity,CaSho1,6570
same,SPOT peptide array binding signal intensity,CaSla1-D1-D2,338
same,SPOT peptide array binding signal intensity,CaSla1-D3,0.5
same,SPOT peptide array binding signal intensity,ScAbp1,378
same,SPOT peptide array binding signal intensity,ScBbc1,0.25
same,SPOT peptide array binding signal intensity,ScBem1-D1,≤ 0
same,SPOT peptide array binding signal intensity,ScBzz1-D1,≤ 0
same,SPOT peptide array binding signal intensity,ScBzz1-D2,≤ 0
same,SPOT peptide array binding signal intensity,ScCyk3,≤ 0
same,SPOT peptide array binding signal intensity,ScFus1,10
same,SPOT peptide array binding signal intensity,ScHof1,1300
same,SPOT peptide array binding signal intensity,ScHse1,32
same,SPOT peptide array binding signal intensity,ScLsb1,≤ 0
same,SPOT peptide array binding signal intensity,ScLsb2,≤ 0
same,SPOT peptide array binding signal intensity,ScLsb3,154
same,SPOT peptide array binding signal intensity,ScLsb4,≤ 0
same,SPOT peptide array binding signal intensity,ScMyo3,≤ 0
same,SPOT peptide array binding signal intensity,ScMyo5,≤ 0
same,SPOT peptide array binding signal intensity,ScNbp2,≤ 0
same,SPOT peptide array binding signal intensity,ScPex13,2500
same,SPOT peptide array binding signal intensity,ScRvs167,97.8
same,SPOT peptide array binding signal intensity,ScSho1,7450
same,SPOT peptide array binding signal intensity,ScSla1-D1-D2,288
same,SPOT peptide array binding signal intensity,ScSla1-D3,1.5
same,SPOT peptide array binding signal intensity,SpAbp1-D1,1580
same,SPOT peptide array binding signal intensity,SpBbc1,1
same,SPOT peptide array binding signal intensity,SpBzz1-D1,159
same,SPOT peptide array binding signal intensity,SpBzz1-D2,≤ 0
same,SPOT peptide array binding signal intensity,SpCyk3,3
same,SPOT peptide array binding signal intensity,SpHof1,2930
same,SPOT peptide array binding signal intensity,SpHof1-2,3490
same,SPOT peptide array binding signal intensity,SpHof1-3,5540
same,SPOT peptide array binding signal intensity,SpHse1,15
same,SPOT peptide array binding signal intensity,SpLsb1,47
same,SPOT peptide array binding signal intensity,SpLsb4,1.5
same,SPOT peptide array binding signal intensity,SpMyo1,184
same,SPOT peptide array binding signal intensity,SpNbp2,11
same,SPOT peptide array binding signal intensity,SpPex13,15
same,SPOT peptide array binding signal intensity,SpRvs167,1580
same,SPOT peptide array binding signal intensity,SpSla1-D1-D2,1200
same,SPOT peptide array binding signal intensity,SpSla1-D3,≤ 0
